From PubChem BioAssay
SW480 rerep – A quantitative high throughput screen for small molecules that induce DNA re-replication in SW480 colon adenocarcinoma cells | AID 624297, 2012 | SW480 DNA re-replication, Hoechst DNA content imaging, 48 h | 340,000 tested, 1.8% active | Potency, µM (series often up to 46.1 µM), inactives show top-dose re-replication activation, hits mostly activators; further: % of control where 0% means no effect; nearly all actives have a fitted effect of over 55% in size
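250 cells/well; 23 nL cpd via pin tool; 48 hr, 37 C, 5% CO2; Hoechst 40 min; imager read of total nuclear intensity, ex 405/em 500-530 nm.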
VP16 counter – VP16 counterscreen qHTS for inhibitors of ROR gamma transcriptional activity; Drosophila S2 Gal4-VP16 UAS-luciferase, luminescence, 20 h; Potency, µM (titrated, usually from 53.6 µM), inactives show at the top dose activity, negative = inhibition, hits mostly inhibitors; 310,000 tested, 3.5% active; AID 2546, 2010;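 further: Gal4-VP16 expression switched on by copper sulfate through the metallothionein promoter; on the % scale 0 is the no-effect control and ±100 the full control effect; nearly all actives have a fitted effect of over 50% in size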
MCF10A rerep – A quantitative high throughput screen for small molecules that induce DNA re-replication in MCF 10a normal breast cells | MCF 10A DNA re-replication, Hoechst nuclear intensity, 48 h | Potency, µM (series often up to 46.1 µM), inactives show top-dose activity, positive = re-replication, usual class: activators | 350,000 tested, 2.9% active; further: % of control where 0% means no effect; nearly all actives have a fitted effect of over 50% in size
RORg inh – qHTS for inhibitors of ROR gamma transcriptional activity; Potency, µM (titrated, usually from 53.6 µM), without a hit: top-dose activity change, negative = inhibition, usual class: inhibitors; Drosophila S2 Gal4-RORgamma UAS-luciferase reporter, 20 h; 310,000 tested, 5.4% active; further: on the % scale 0 is the no-effect control and ±100 the full control effect; nearly all actives have a fitted effect of over 60% in size
Target sequence (P51450 whole entry, looked up, the tested form may be a part): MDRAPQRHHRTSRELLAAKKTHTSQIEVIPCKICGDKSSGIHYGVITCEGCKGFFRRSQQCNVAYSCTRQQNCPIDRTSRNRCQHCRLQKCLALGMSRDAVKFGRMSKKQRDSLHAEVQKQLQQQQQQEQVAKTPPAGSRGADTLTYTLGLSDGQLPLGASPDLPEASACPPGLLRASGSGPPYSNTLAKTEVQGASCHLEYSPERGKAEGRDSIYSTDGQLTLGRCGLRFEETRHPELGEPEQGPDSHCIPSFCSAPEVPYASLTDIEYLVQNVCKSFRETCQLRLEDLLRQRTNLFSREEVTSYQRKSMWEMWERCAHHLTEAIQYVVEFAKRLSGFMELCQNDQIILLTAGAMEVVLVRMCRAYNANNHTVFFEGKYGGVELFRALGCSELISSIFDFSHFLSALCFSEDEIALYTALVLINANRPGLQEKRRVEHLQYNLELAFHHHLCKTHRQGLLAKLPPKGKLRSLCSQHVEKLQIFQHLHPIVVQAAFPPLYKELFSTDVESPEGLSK
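Luminescence from a UAS-regulated Photinus luciferase reporter in stably transfected Drosophila Schneider cells is measured; decreased signal marks ROR gamma inhibition. Fusion expression is induced by 700 uM copper sulfate for 20 hr.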
KB-3-1 cytotox – qHTS assay for MDR1-selective chemotherapeutics: Primary screen using the parental adenocarcinoma cell KB-3-1 | KB-3-1 viability, CellTiter-Glo ATP luminescence, 72 h | Potency, µM (series often up to 46.1 µM), usual class: cytotoxic | 400,000 tested, 1.4% active | AID 1347075, 2019; further: on the % scale 0 is the no-effect control and ±100 the full control effect; nearly all actives have a fitted effect of over 60% in size
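Using CellTiter-Glo luminescence, growth of non-resistant KB-3-1 adenocarcinoma cells is assessed 72 h after pin-tool compound addition at 37 °C. Normalized responses across the concentration series yield fitted curves.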
KB-V1 cytotox – qHTS assay for MDR1-selective chemotherapeutics: Primary screen using the drug-selected MDR subline cells KB-V1 | 400,000 tested, 3.4% active | Potency, µM (titrated, usually from 46.1 µM), hits mostly cytotoxic | AID 1347076, 2019 | KB-V1 MDR cells viability, CellTiter-Glo, 72 h; further: on the % scale 0 is the no-effect control and ±100 the full control effect; nearly all actives have a fitted effect of over 60% in size
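Potencies derive from concentration-effect curves fitted to normalized luminescence (CellTiter-Glo) of KB-V1 cells treated for 72 h at 37 degrees C in phenol-red-free DMEM containing 10% FBS.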
* = called active by the depositor; i = inactive; ? = inconclusive; . = not tested or not shown; [ ] = remark or other dose. Most compounds without a hit are left out; they make up all but 10% or so of the library. The call rests on the fitted dose curve; in most records, active means well fitted curve in the direction sought with a large enough effect; inconclusive means small, poorly fitted or top-dose-only effect, or another doubt; inactive means no such curve, though single readings can be large; an effect the other way counts as inactive or inconclusive. Potency means the concentration at half of the fitted maximal effect.

SMILES | SW480 rerep | VP16 counter | MCF10A rerep | RORg inh | KB-3-1 cytotox | KB-V1 cytotox
Cc1cccc(NC(=S)NNC(=O)CCn2nc(C)c([N+](=O)[O-])c2C)c1 | ? | 0.5% | -2.6% | 1.78µM* | i | i
CCOC(=O)C1=C(N)n2c(s/c(=C\c3ccco3)c2=O)=C(C(=O)OCC)C1c1ccco1 (stereo unspecified) | ? | 4.0% | 5.8µM* | -32.0% | 16.4µM* | 4.61µM*
CN(C)c1ccc(N2C(=O)CSC2=S)cc1 | 10.5% | ? | ? | ? | i | i
COc1ccc(/C=C2\CCc3ccccc3C2=O)cc1OC | ? | -10.0% | ? | 43.6% | i | 16.4µM*
N#CCSc1n[nH]c2nc3c(c(=O)n12)C1(CCCCC1)Cc1ccccc1-3 | ? | 7.8% | 16.4µM* | 34.2% | i | i
CCC1Sc2ccc(S(=O)(=O)Nc3ccc(OC)c(OC)c3)cc2NC1=O (stereo unspecified) | -0.3% | 8.91µM* | ? | ? | ? | i
COc1ccc(OCCN2CCC(C(=O)NC(c3ccc(F)cc3)c3ncccc3C)CC2)cc1 (stereo unspecified) | . | . | . | . | i | i
COc1ccc(NC(=O)c2c(N)c(C(=O)c3ccc(C)cc3)n3ccccc23)cc1OC | . | . | . | . | i | i
C[C@H](NC(=O)c1nc[nH]c1C(=O)N1CCN(c2ccccc2)CC1)C(=O)OCc1ccccc1 | 19.2%[9.22 µM] | -15.2% | ? | ? | i | i
COc1ccc(C2CC(C(C)(C)C)=NN2c2ccc(S(N)(=O)=O)cc2)cc1 (stereo unspecified) | -14.8% | . | 11.9% | . | i | i
CN1C(=O)c2cccc3c(N(C)C)ccc(c23)C1=O | -8.7% | -3.4% | 7.2% | ? | i | 11.6µM*
CCOc1ccc(NC(=S)N(CCOC)C(C)c2ccco2)cc1 (stereo unspecified) | -12.4% | ? | 1.4% | 8.91µM* | i | i
COc1ccc(CNC(=O)CC(C)n2nc(C)cc2C)cc1 (stereo unspecified) | . | . | . | . | i | i
CN(Cc1c(F)cccc1Cl)c1ccc(S(=O)(=O)N2CCOCC2)cn1 | -6.4% | -2.8% | 17.2% | 29.8% | ? | 18.4µM*
C[C@H](CO)N1C[C@H](C)[C@@H](CN(C)C(=O)C2CCCCC2)OCc2cn(nn2)CCCC1=O | . | . | . | . | i | i
COc1ccc(CSCC(=O)N/N=C/c2ccc(OCC(=O)N3CCCCC3)cc2)cc1 | ? | -10.4% | 20.6µM* | 3.9% | i | i
CC(=O)N1CCc2cc(Br)cc(S(=O)(=O)N3CCC(C)CC3)c21 | . | . | . | . | i | i
Cc1ccc(N=Cc2cccc(O)c2O)c(C)c1 | . | ? | . | 10µM* | i | i
CCCn1nc(C(=O)NC2CCCCCC2)c2ccccc2c1=O | -0.2% | . | 7.9% | . | i | 5.8µM*
Cc1cc(/C=N\NC(=O)CC(=O)NC2CCCCC2)c(C)n1-c1ccc(Cl)c(Cl)c1 | 26.8% | -4.5% | 29.9% | 15.9% | ? | ?
COc1cc2ccccc2cc1C(=O)N/N=C/c1cccs1 | . | . | . | . | 2.31µM* | 9.2µM*
Cc1cc(Br)ccc1NC(=O)COC(=O)c1ccccc1OCC(N)=O | . | . | . | . | ? | i
COc1ccc(CNC(=S)NC(C)CCc2ccccc2)cc1 (stereo unspecified) | 21.6% | 14.1µM* | -1.4% | 3.16µM* | i | i
COC(=O)[C@@]12C[C@@H](CC(=O)NCc3cccc4ccccc34)C(=O)N(Cc3cccc4ccccc34)C1=CCC(C)(C)C2 | . | . | . | . | i | ?
COc1ccc(C(C)=O)cc1CSc1nnc(Nc2ccccc2)s1 | 1.0% | -16.4% | 5.5% | ? | ? | 8.2µM*
SMILES | SW480 rerep | VP16 counter | MCF10A rerep | RORg inh | KB-3-1 cytotox | KB-V1 cytotox
COc1ccc(C2=NN(C(=O)CSc3ncccn3)C(c3ccc(OC)cc3)C2)cc1 (stereo unspecified) | 3.2% | -1.5% | 6.2% | ? | i | ?
CCCCc1ccc(-n2nc3cc(C)c(NC(=O)c4ccc(C#N)cc4F)cc3n2)cc1 | . | . | . | . | i | ?
Cc1nc2ccc(NS(=O)(=O)c3ccc(Br)cc3)cc2s1 | 1.8% | . | -3.5% | . | 23.1µM* | i
C=CCn1c(SCc2c(C)noc2C)nc2ccccc2c1=O | 0.651µM* | 12.2% | 7.31µM* | ? | ? | ?
CC1CN(C(=S)Nc2ccc(Br)cc2)CC(C)O1 (stereo unspecified) | -2.4% | ? | ? | ? | i | i
O=c1cc(-c2ccc(O)cc2)oc2ccc3ccccc3c12 | 19.7% | . | 18.4µM* | . | ? | ?
CN1CCc2c(sc3c2C(=O)NC(c2cn(Cc4ccccc4)c4ccccc24)N3)C1 (stereo unspecified) | ? | -1.1% | ? | -2.3% | 9.2µM* | 14.6µM*
COC(=O)c1c(-c2ccncc2)csc1NC(=O)c1ccoc1C | 0.2% | ? | ? | ? | ? | 6.51µM*
Cc1ccc(N2C(=O)CSC23C(=O)Nc2ccccc23)cc1F (stereo unspecified) | . | . | . | . | i | i
Nc1ccc(/C=C/c2nc3ccccc3s2)cc1 | . | . | . | . | i | ?
CCOc1ccc(NC(C)c2cc(Cl)ccc2O)cc1 (stereo unspecified) | -3.1% | -17.2% | 6.0% | -9.5% | i | i
O=C(CCN(CCO)Cc1ccccc1)Nc1ccc(Br)cc1 | 1.8% | -0.6% | 18.4% | 19.1% | i | 14.6µM*
Cc1ccc(-c2cc(-c3cccs3)[nH]n2)c(O)c1 | 1.3% | ? | 7.9% | 11.2µM* | i | i
Cc1cccc(N(Cc2cc3cc(C)ccc3[nH]c2=O)C(=O)c2cccs2)c1 | -0.8% | 1.9% | 10.3µM* | 20.9% | i | i
CCC(=O)NC(c1cccc([N+](=O)[O-])c1)c1c(OC(C)=O)ccc2ccccc12 (stereo unspecified) | 1.3% | -10.7% | -8.4% | 51.1% | ? | i
COC(=O)c1ccc(CNC(=O)c2ccc(S(=O)(=O)N3CCCC(C)C3)cc2)cc1 (stereo unspecified) | -5.0% | . | -1.1% | . | i | 16.4µM*
